According to PubChem BioAssay (Tox21):
Records with an inconclusive call do not appear. The source made the active and inactive calls. Unless noted, calls follow the shape of the dose curve; as a rule, active = well fitted curve in the direction sought with a large enough effect in the repeat runs; inconclusive = weak or mixed curves; inactive = no such curve, though single readings can be large; an effect the other way counts as inactive or inconclusive.

How the values were obtained:
[1] = qHTS assay to identify small molecule antagonists of the estrogen related receptor (ERR) signaling pathway from Tox21 library - cell viability counter screen (AID 1224834); also: nearly all actives have a fitted effect of over 30% in size; also: potency is read from the fitted curve at half-maximal effect
How it was run: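 After 17.5 h of compound exposure at 37 C, ERR cells are incubated with CellTiter-Fluor for 30 min and fluorescence intensity serves as the viability measure.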

[2] = target: Luciferin 4-monooxygenase (Photinus pyralis) (UniProt P08659); test: qHTS assay to identify small molecule inhibitors of firefly luciferase (AID 1224835); also: nearly all actives have a fitted effect of over 25% in size; also: potency is read from the fitted curve at half-maximal effect
Sequence of Luciferin 4-monooxygenase (Photinus pyralis) (P08659 whole entry, looked up): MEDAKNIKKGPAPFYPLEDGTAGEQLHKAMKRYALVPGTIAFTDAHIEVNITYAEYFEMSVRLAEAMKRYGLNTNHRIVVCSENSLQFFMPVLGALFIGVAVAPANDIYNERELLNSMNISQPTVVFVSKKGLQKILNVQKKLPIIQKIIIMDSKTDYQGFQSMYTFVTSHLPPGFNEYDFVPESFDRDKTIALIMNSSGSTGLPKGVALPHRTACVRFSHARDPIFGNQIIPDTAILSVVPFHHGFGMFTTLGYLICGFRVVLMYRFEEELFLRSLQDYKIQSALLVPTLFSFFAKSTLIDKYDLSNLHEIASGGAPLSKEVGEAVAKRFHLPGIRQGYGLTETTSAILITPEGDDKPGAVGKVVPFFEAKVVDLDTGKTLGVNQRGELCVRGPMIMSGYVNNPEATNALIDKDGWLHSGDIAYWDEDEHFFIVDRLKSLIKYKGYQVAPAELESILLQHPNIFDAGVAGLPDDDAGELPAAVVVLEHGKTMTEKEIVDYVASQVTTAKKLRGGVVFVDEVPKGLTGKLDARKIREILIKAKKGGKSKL
How it was run: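 Biochemical qHTS: compounds run as interplate titrations against purified firefly enzyme, with D-luciferin and ATP each at its KM concentration. Light output recorded by CCD imaging.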

[3] = qHTS assay to identify small molecule agonists of the constitutive androstane receptor (CAR) signaling pathway - cell viability counter screen (AID 1224836); also: series mostly up to about 92 µM; nearly all actives have a fitted effect of over 45% in size
How it was run: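 Cells were seeded and incubated 4 hrs. Compounds were added across 15 concentrations together with PK11195 at 0.75 uM final. Plates were incubated 23 hrs at 37 C. CellTiter-Fluor was added and fluorescence measured.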

[4] = qHTS assay to identify small molecule antagonists of the constitutive androstane receptor (CAR) signaling pathway - cell viability counter screen (AID 1224837); also: series mostly up to about 92 µM; nearly all actives have a fitted effect of over 45% in size
How it was run: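 Counter screen run in HepG2-CYP2B6-hCAR cells: 4 hr settle, compound titration (15 concentrations) with 50 nM CITCO, 23 hr at 37 C/5% CO2, CellTiter-Fluor fluorescence.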

[5] = target: Nuclear receptor subfamily 1 group I member 3 (Homo sapiens) (UniProt Q14994); test: qHTS assay to identify small molecule antagonists of the constitutive androstane receptor (CAR) signaling pathway (AID 1224838);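 also: HepG2 cells stably expressing hCAR with CYP2B6 luciferase reporter stimulated by CITCO; nearly all actives have a fitted effect of over 40% in size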; also: potency is read from the fitted curve at half-maximal effect
Sequence of Nuclear receptor subfamily 1 group I member 3 (Homo sapiens) (Q14994 whole entry, looked up): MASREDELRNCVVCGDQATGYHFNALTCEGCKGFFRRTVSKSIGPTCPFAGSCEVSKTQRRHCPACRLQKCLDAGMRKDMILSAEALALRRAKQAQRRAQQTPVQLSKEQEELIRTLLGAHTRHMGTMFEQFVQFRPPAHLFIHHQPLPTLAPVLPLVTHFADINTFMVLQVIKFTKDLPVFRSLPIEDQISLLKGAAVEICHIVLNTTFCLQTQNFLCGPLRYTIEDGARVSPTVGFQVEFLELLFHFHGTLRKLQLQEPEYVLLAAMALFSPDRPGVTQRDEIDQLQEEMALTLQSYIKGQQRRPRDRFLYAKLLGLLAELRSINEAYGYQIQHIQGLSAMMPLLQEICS
How it was run: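 Cell line: HepG2 double-stable for hCAR and CYP2B6-2.2kb reporter. Agonist: CITCO, 50 nM final. Compounds: 15 concentrations, 24 h, 37 C. Detection: ONE-Glo luminescence.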

[6] = target: Nuclear receptor subfamily 1 group I member 3 (Homo sapiens) (UniProt Q14994); test: qHTS assay to identify small molecule agonists of the constitutive androstane receptor (CAR) signaling pathway (AID 1224839); also: nearly all actives have a fitted effect of over 15% in size; also: potency is read from the fitted curve at half-maximal effect
How it was run: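 Cells were plated and incubated 4 hrs, then dosed with compounds at 15 concentrations. PK11195 was added to 0.75 uM final. After 24 hrs at 37 C, luciferase luminescence was measured.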

[7] = qHTS assay to identify small molecule antagonists of the estrogen related receptor signaling pathway with the pleiotropic PPARgamma coactivator (PGC) from Tox21 10K library - cell viability counter screen (AID 1224840; active = well fitted cell-killing curve with a large enough effect in the repeat runs, not every such curve was filed as active; also: nearly all actives have a fitted effect of over 40% in size)
How it was run: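 Following seeding of 2,000 PGC/ERR cells/well and 6 hours' incubation, test compounds were delivered in DMSO. The plates then sat 17.5 hours at 37 C before a fluorogenic live-cell protease reagent (CellTiter-Fluor) was read after 30 min.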

[8] = qHTS assay to identify small molecule agonists of the estrogen related receptor signaling pathway with the pleiotropic PPARgamma coactivator (PGC) (AID 1224823)
How it was run: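 Steps: plate PGC/ERR cells at 2,000 cells/well; incubate 6 h, 37 C/5% CO2; pin-transfer compounds (DMSO); incubate 18 h, 37 C; add One-Glo; 30 min RT; read luminescence.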

[9] = qHTS assay to identify small molecule agonists of the estrogen related receptor signaling pathway with the pleiotropic PPARgamma coactivator (PGC) from Tox21 10K library (AID 1224842); also: nearly all actives have a fitted effect of over 15% in size
How it was run: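 PGC/ERR reporter cell line, 2,000 cells per well, incubated 6 h at 37 C before 23 nL compound in DMSO was added. After 18 h at 37 C, One-Glo luminescence read following 30 min at room temperature.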

[10] = qHTS assay to identify small molecule antagonists of the estrogen related receptor signaling pathway with the pleiotropic PPARgamma coactivator (PGC) from Tox21 10K library (AID 1224841; call rule not given here; also: series mostly up to about 92 µM; actives are mostly falling curves and most rising ones were filed inactive; nearly all actives have a fitted effect of over 50% in size)
How it was run: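 qHTS antagonist format: PGC/ERR cells, 2k/well, compound in DMSO by pin transfer after 6 h attachment, 18 h treatment at 37 C, One-Glo luminescence read at 30 min.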

Measured: Potency

Cc1nccn1CC1CCc2c(c3ccccc3n2C)C1=O (stereo not given)
not listed: [8] | [9] | [10]
inactive: all other assays above

OCC(CO)(CO)COCC(CO)(CO)CO
not listed: [8] | [9] | [10]
inactive: all other assays above

CCOC(=O)Nc1ccc2c(c1)N(C(=O)CCN1CCOCC1)c1ccccc1S2
active: [5] 1.19 µM
not listed: [8] | [9] | [10]
inactive: all other assays above

CC(C)[N+](C)(C)CC(O)COc1cccc2ccccc12 (stereo not given)
not listed: [8] | [9] | [10]
inactive: all other assays above

CCCC(=O)O[C@]1(C(=O)CCl)[C@@H](C)C[C@H]2[C@@H]3CCC4=CC(=O)C=C[C@]4(C)[C@@]3(F)C(=O)C[C@@]21C
not listed: [8] | [9] | [10]
inactive: all other assays above

CCCCc1ccc(N)cc1
not listed: [8] | [9] | [10]
inactive: all other assays above

CN(C)C(=O)C(CCN1CCC(O)(c2ccc(Cl)cc2)CC1)(c1ccccc1)c1ccccc1
active: [1] 26.6 µM
inactive: [8] | [2] | [9]

[O-][N+](=Nc1ccccc1)c1ccccc1
active: [2] 11.3 µM | [6] 30.6 µM
inactive: [1] | [3] | [4] | [5] | [7]

CC(C)=CC(=O)O
not listed: [8] | [9] | [10]
inactive: all other assays above

N#CCc1ccccc1[N+](=O)[O-]
not listed: [8] | [9] | [10]
inactive: all other assays above

CC(C)N1C(=O)c2ccccc2C1=O
not listed: [8] | [9] | [10]
inactive: all other assays above

C[C@H](O)C(=O)Nc1c(I)c(C(=O)NC(CO)CO)c(I)c(C(=O)NC(CO)CO)c1I
not listed: [8] | [9] | [10]
inactive: all other assays above

CC(C)COC(=O)c1ccccc1O
not listed: [8] | [9] | [10]
inactive: all other assays above

CCCC(C)CO (stereo not given)
not listed: [8] | [9] | [10]
inactive: all other assays above

CC(=O)c1ccc(C)cc1
not listed: [8] | [9] | [10]
inactive: all other assays above

NCCN1CCNC1=O
not listed: [8] | [9] | [10]
inactive: all other assays above

NC1CCN(c2cccc(Cl)n2)CC1
not listed: [8] | [9] | [10]
inactive: all other assays above

O=C(O)c1ccccc1S
not listed: [8] | [9] | [10]
inactive: all other assays above

CC1=CC(C)C(C=O)C(C)C1 (stereo not given)
not listed: [8] | [9] | [10]
inactive: all other assays above

Cc1ccc(Nc2ccc(O)c3c2C(=O)c2ccccc2C3=O)cc1
not listed: [8] | [9] | [10]
inactive: all other assays above

C=C(C)[C@H]1CC=C(C)CC1
not listed: [8] | [9] | [10]
inactive: all other assays above

O=C1CC2(CCCC2)CC(=O)N1
not listed: [8] | [9] | [10]
inactive: all other assays above

NS(=O)(=O)c1cc2c(cc1C(F)(F)F)NC(Cc1ccccc1)NS2(=O)=O (stereo not given)
not listed: [8] | [9] | [10]
inactive: all other assays above

C=CCOCC(O)CS(=O)(=O)O (stereo not given)
not listed: [8] | [9] | [10]
inactive: all other assays above

CCCCCCCCCCCCI
active: [2] 56.7 µM
not listed: [8] | [9] | [10]
inactive: all other assays above

O=C(O)/C=C/c1ccc(/C=C/C(=O)O)cc1
not listed: [8] | [9] | [10]
inactive: all other assays above

C[C@H]1O[C@@H](n2cc(F)c(=O)[nH]c2=O)[C@H](O)[C@@H]1O
not listed: [5] | [6] | [10]
inactive: all other assays above

CC(C)(C)OC(=O)N1C[C@@H](F)C[C@H]1C(=O)O
not listed: [8] | [9] | [10]
inactive: all other assays above

C=C(C)C(=O)NCCC[N+](C)(C)C
not listed: [8] | [9] | [10]
inactive: all other assays above

CCCCCN(CCCCC)C(=O)C(CCC(=O)O)NC(=O)c1ccc(Cl)c(Cl)c1 (stereo not given)
not listed: [8] | [9] | [10]
inactive: all other assays above

c1cc(CN2CCCCC2)cc(OCCCNc2nc3ccccc3s2)c1
active: [1] 29.8 µM
not listed: [3] | [4]
inactive: all other assays above
